The subject of assay [1] is Zika virus NS2B-NS3 protease (linked construct). Nature of the assay: Primary screen NINDS Rhodamine qHTS for Zika virus inhibitors (AID 1347160). Also: nearly all actives have a fitted effect of over 55% in size. An outline of the steps: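 Each compound, titrated, sat 15 min with 25 nM linked protease before 1.5 microM Rhodamine110 substrate went in. Fluorescence gain over the next 15 min, in pH 8.0 Tris with Tween 20, gave Hill-fitted curves.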

Assay [2] concerns the target Calcium and integrin-binding protein 1 (Homo sapiens) (UniProt Q99828). Nature of the assay: Primary qHTS for Identification of Calcium Integrin Binding Protein 1 (CIB1) Competitor (AID 1508620).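 Also: GST tagged CIB1 binding a fluorescein labelled alphaIIb integrin peptide tracer; top concentration of the series differs between compounds; % is scaled to controls: 0 for no effect and ±100 for the full control effect.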 An outline of the steps: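 Fluorescence polarization competition: CIB1-GST (1 uM final) preincubated with compound 15 min at room temperature, then FITC-labeled alphaIIb peptide (100 nM final) added for another 15 min. Polarization read at Ex 480/Em 540.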
For orientation: Quantitative high-throughput screening tests each substance at several concentrations.

Assay [3] deals with Phospholipid hydroperoxide glutathione peroxidase GPX4 (Homo sapiens) (UniProt P36969). Nature of the assay: Primary qHTS Assay for Inhibitors of Recombinant Selenoprotein Glutathione Peroxidase 4 (GPX4) (AID 1845192). Also: % is scaled to controls: 0 for no effect and ±100 for the full control effect; nearly all actives have a fitted effect of over 65% in size. An outline of the steps: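 qHTS, GR-coupled: GPX4 200 nM + cpd 30 min RT → GSH 1 mM, NADPH 0.5 mM, GR 100 nM → CHP 0.5 mM start; fluor 340/450 at t0 and t15 min; no-enzyme wells as control.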
Sequence of Phospholipid hydroperoxide glutathione peroxidase GPX4 (Homo sapiens) (P36969 whole entry, looked up): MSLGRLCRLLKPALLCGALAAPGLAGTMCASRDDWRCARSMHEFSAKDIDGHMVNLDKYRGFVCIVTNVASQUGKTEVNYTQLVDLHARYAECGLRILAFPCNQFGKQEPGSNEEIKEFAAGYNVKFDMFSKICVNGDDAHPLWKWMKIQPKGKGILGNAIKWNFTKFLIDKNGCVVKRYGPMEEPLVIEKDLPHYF

Assay [4] addresses Luciferin 4-monooxygenase (Photinus pyralis) (UniProt P08659). Nature of the assay: Primary firefly luciferase (FLuc) qHTS assay for identification of artifact compounds. (AID 1845220). Also: nearly all actives have a fitted effect of over 60% in size. Conditions: outcome: dose series up to 54.1 µM unless noted. An outline of the steps: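 In this counter-screen for luciferase artifacts, test compounds met substrate (10 uM each luciferin and ATP) before 10 nM enzyme started the reaction. Light output was measured 5 min later.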

The nature of assay [5]: Primary fluorescence-based thiol-reactive (MSTI) qHTS assay for identification of artifact compounds. (AID 1845221).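 Also: thiol-reactive compounds lower the probe fluorescence signal; nearly all actives have a fitted effect of over 65% in size.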 An outline of the steps: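 Curve-fitted percent inhibition (4-parameter Hill) derived from fluorescence, Ex 525/Em 598 nm, scaled with Acetyl-MSTI and MSTI; 1 h incubation at room temperature.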
The subject of assay [6] is Nanoluciferase (engineered Oplophorus gracilirostris luciferase). Nature of the assay: Primary Nanoluciferase (NLuc) qHTS assay for identification of artifact compounds. (AID 1845222).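 Also: NLuc secreted into diluted conditioned medium of S16 cells.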 An outline of the steps:
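Using secreted nanoluciferase in S16 culture medium (0.22 um filtered, 1:55 dilution), compounds were preincubated 15 min at RT. Signal was generated with Nano-Glo reagent (1:100) over 5 min.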

The next assay has as its system HaCat. Put plainly: Cytotoxic Profiling of Annotated Libraries Using Quantitative High-Throughput Screening (AID 1296008). Also: nearly all actives have a fitted effect of over 60% in size. Also: potency is read from the fitted curve at half-maximal effect. As to max response: % is scaled to controls: 0 for no effect and ±100 for the full control effect. Conditions: Five cell lines viability, CellTiter-Glo ATP luminescence, 48-72 h; max response: hits give low values. An outline of the steps:
(§1)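 Compounds were pin-transferred onto cells and incubated 48 or 72 hr at 37 degree Celsius, 95% humidity. CellTiter-Glo was added, plates sat 10 min at room temperature, then ATP-coupled luminescence was imaged as the viability read-out.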
On the technique in general: ATP-based viability assays read luminescence as a measure of living cells.

In a further assay the test system is NIH3T3. The description is as above. Conditions: Five cell lines viability, CellTiter-Glo ATP luminescence, 48-72 h; max response: hits give low values. An outline of the steps:
as §1

Another assay relates to CAOV3. Nature of the assay: Primary qHTS to identify gynecologic anti-cancer compounds using libraries of approved drugs and bioactive compounds (AID 1345084). Also: nearly all actives have a fitted effect of over 55% in size. Also: potency is read from the fitted curve at half-maximal effect. Conditions: Gynecologic cancer cell panel viability, ATPlite luminescence, 48 h; series mostly up to 57.5 µM. An outline of the steps: (§2)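 Cytotoxicity screen measuring ATP content by luciferase luminescence. Each compound is applied at five concentrations for 48 h at 37 C with 5% CO2.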

A further assay deals with Hek293T. The assay is described as above. Conditions: Gynecologic cancer cell panel viability, ATPlite luminescence, 48 h, control line for the selectivity index; series mostly up to 57.5 µM. An outline of the steps:
as §2

For assay [7], the target named is Glutathione peroxidase 1 (Homo sapiens) (UniProt P07203). Put plainly: Primary qHTS Assay for Inhibitors of Recombinant Selenoprotein Glutathione Peroxidase 1 (GPX1) (AID 1845191). Also: % is scaled to controls: 0 for no effect and ±100 for the full control effect; nearly all actives have a fitted effect of over 65% in size. An outline of the steps: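 GPX1 10 nM, GR 100 nM, GSH 1 mM, NADPH 0.5 mM, CHP 0.5 mM (final). 30-min cpd preincubation, RT. Ex340/Em450 read t=0, t=15 min.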
Sequence of Glutathione peroxidase 1 (Homo sapiens) (P07203 whole entry, looked up): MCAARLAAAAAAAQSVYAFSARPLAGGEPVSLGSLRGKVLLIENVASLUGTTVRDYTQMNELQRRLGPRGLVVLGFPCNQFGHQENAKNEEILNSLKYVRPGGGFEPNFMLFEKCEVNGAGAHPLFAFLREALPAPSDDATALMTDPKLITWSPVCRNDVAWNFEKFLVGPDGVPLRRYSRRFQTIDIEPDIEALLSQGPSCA
The nature of assay [8]: Primary redox qHTS assay for identification of artifact compounds. (AID 1845223).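 Also: 0% = DMSO and 100% = reference compound.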 An outline of the steps:
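Redox-cycling detection via DTT (250 uM final) oxidation coupled to Amplex Red (25 uM)/HRP (250 mU/mL) in HBSS. 15 min preincubation plus 30 min after DTT, room temperature. Ex/Em 525/598 nm; 4-parameter Hill fit against DMSO and 10 uM DA3003.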

For a further assay, the system named is C33A. Put plainly: Primary qHTS to identify gynecologic anti-cancer compounds using libraries of approved drugs and bioactive compounds (AID 1345084). Also: nearly all actives have a fitted effect of over 55% in size. Also: potency is read from the fitted curve at half-maximal effect. Conditions: Gynecologic cancer cell panel viability, ATPlite luminescence, 48 h; series mostly up to 57.5 µM. An outline of the steps:
as §2

Another assay deals with CASKI. Described as above. Conditions: Gynecologic cancer cell panel viability, ATPlite luminescence, 48 h; series mostly up to 57.5 µM. An outline of the steps: as §2
In the next assay the test system is Es-2. The assay is described as above. Conditions: Gynecologic cancer cell panel viability, ATPlite luminescence, 48 h; series mostly up to 57.5 µM. An outline of the steps: as §2
The next assay deals with OV90. Described as above. Conditions: Gynecologic cancer cell panel viability, ATPlite luminescence, 48 h; series mostly up to 57.5 µM. An outline of the steps: as §2
The test system of a further assay is PA-1. The description is as above. The following applies: Gynecologic cancer cell panel viability, ATPlite luminescence, 48 h; series mostly up to 57.5 µM. An outline of the steps:
as §2

In the next assay the test system is Tov-21-G. The description is as above. The following applies: Gynecologic cancer cell panel viability, ATPlite luminescence, 48 h; series mostly up to 57.5 µM. An outline of the steps:
as §2

Another assay relates to Tov112D. Described as above. Conditions: Gynecologic cancer cell panel viability, ATPlite luminescence, 48 h; series mostly up to 57.5 µM. An outline of the steps:
as §2

A further assay concerns JEG-3. Described as above. Conditions: Gynecologic cancer cell panel viability, ATPlite luminescence, 48 h; series mostly up to 57.5 µM. An outline of the steps: as §2

A number with no mark means an inactive call. Inconclusive results are not listed. The source made the active and inactive calls. Calls follow the shape of the dose curve; as a rule, active = well fitted curve in the direction sought with a large enough effect; inconclusive = small, poorly fitted or top-dose-only effect, or another doubt; inactive = no such curve, though single readings can be large; an effect the other way counts as inactive or inconclusive. Where a SMILES comes first, the peptide text is derived from it. [ ]: non-standard residue; d: D form. The star is where a group is joined. Dolaproine = CO[C@@H]([C@@H]1CCCN1)[C@@H](C)C(=O)O; Dil = CC[C@H](C)[C@H](NC)[C@@H](CC(=O)O)OC; Doe = c1ccc(C[C@H](N*)c2nccs2)cc1; Aib = CC(C)(N)C(=O)O

Sequence of Calcium and integrin-binding protein 1 (Homo sapiens) (Q99828 whole entry, looked up): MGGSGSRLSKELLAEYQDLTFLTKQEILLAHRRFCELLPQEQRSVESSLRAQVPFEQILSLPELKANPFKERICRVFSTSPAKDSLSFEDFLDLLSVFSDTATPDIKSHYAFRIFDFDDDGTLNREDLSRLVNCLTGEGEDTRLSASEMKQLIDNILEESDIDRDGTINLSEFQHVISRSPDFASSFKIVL

For the compound `CC[C@H](C)[C@@H]([C@@H](CC(=O)N1CCC[C@H]1[C@H](OC)[C@@H](C)C(=O)N[C@@H](Cc1ccccc1)c1nccs1)OC)N(C)C(=O)[C@@H](NC(=O)C(C)(C)N)C(C)C` (H-[Aib]V[Dil][Dolaproine]-Doe), the Potency result (in assay [1]; in assay [2]; in [3]; in assay [5]; in assay [6]; in the assay on CAOV3) was “inactive” each time. Besides, the Potency result with Hek293T was “inactive”. The outcome (in [4]; in the assay on HaCat) was inactive. Moreover, the max response in the assay on NIH3T3 is -54.1%.

As for `C[C@@H]1O[C@@H](O[C@H]2CC[C@@]3(C)C(CC[C@@H]4C3CC[C@]3(C)[C@@H](C5=CC(=O)OC5)CC[C@]43O)C2)[C@H](O)[C@H](O)[C@H]1O` (stereo partly specified), the Potency result in [1], in [2], in assay [7], in assay [3], in assay [5] and in assay [6] was “inactive” throughout. Moreover, the Potency result in assay [8] is “inactive”. Moreover, the outcome in assay [4] was “inactive [at 25.7 µM]”. For the same compound, the Potency with HaCat was 2820 nM (active); in the assay on C33A it was 1000 nM (active); with CAOV3, 3980 nM (active); in the assay with CASKI, 4470 nM (active); with Es-2, 1260 nM (active); in the assay on Hek293T it was 1000 nM (active). The Potency in the assay with OV90 is 5620 nM (active); in the assay with PA-1 it was 1000 nM (active); in the assay with Tov-21-G it was 1000 nM (active); in the assay on Tov112D, 355 nM (active). Moreover, in the assay on NIH3T3, the max response is -2.8%.

With `CC(=O)NCCCOc1ccc(C(=O)N2CCC(N3C(=O)CCc4ccccc43)CC2)cc1`, the Potency result in [1], in assay [2], in assay [7], in [5], in [6] and in [8] was “inactive” each time. For the same compound, the Potency result with C33A, in the assay on CASKI, in the assay with Es-2, with Hek293T, in the assay on JEG-3 and with OV90 was “inactive” each time. For the same compound, the Potency entry with PA-1, with Tov-21-G and in the assay on Tov112D was “inactive” each time. Moreover, the outcome in assay [4] was inactive. In addition, the max response with NIH3T3 was -14%.

In the case of `CN1C(=O)[C@]23CC4C(C)(C)[C@@]5(C[C@@]41CN2CC[C@@]3(C)O)C(=O)Nc1c5ccc2c1OC=CC(C)(C)O2` (stereo partly specified), the Potency entry (in [2]; in assay [7]; in assay [3]; in assay [6]; in assay [8]; with C33A) was “inactive” each time. Besides, the Potency result with CAOV3, in the assay with CASKI, in the assay with Es-2, with Hek293T, with JEG-3 and in the assay on OV90 was “inactive” throughout. Further, the Potency result in the assay with PA-1, in the assay with Tov-21-G and with Tov112D was “inactive” each time. Moreover, the outcome in assay [4] was inactive. The figures for the max response in the assay with HaCat and with NIH3T3 were -7.56% and -0.852%, respectively.

Consider `C/C=C(\C)C(=O)O[C@H]1CC2C(=C1C)[C@H]1OC(=O)[C@](C)(O)[C@]1(O)[C@H](OC(=O)CCC)C[C@@]2(C)OC(C)=O` (stereo partly specified), for which the Potency result in [1], in assay [2], in [3], in assay [5], in assay [6] and in [8] was “inactive” each time. The Potency entry with Hek293T is “inactive”. In addition, the outcome in [4] is “inactive [at 25.7 µM]”. Moreover, the values for the Potency with NIH3T3, with PA-1 and in the assay with Tov112D were 4470 nM (active), 5010 nM (active) and 5010 nM (active), respectively.

`CO/C1=C\C(C)=C\[C@@H](C)[C@@H](O)[C@@H](C)C/C(C)=C/C=C/[C@H](OC)[C@@H]([C@@H](C)[C@@H](O)[C@H](C)[C@@]2(O)C[C@@H](O)[C@H](C)[C@@H](C(C)C)O2)OC1=O`: the Potency result in assay [1], in assay [2], in [3], in assay [5], in [6] and in assay [8] was “inactive” each time. Besides, the Potency entry with CASKI and in the assay on JEG-3 was “inactive” throughout. The compound was classed as inactive in [4]. The Potency in the assay with C33A was 141 nM (active); in the assay on CAOV3, 126 nM (active); in the assay on Es-2 it was 79.4 nM (active); with Hek293T, 100 nM (active); with OV90, 89.1 nM (active); in the assay with PA-1, 89.1 nM (active). In addition, in the assay on Tov112D, the Potency is 100 nM (active).

Source of the values: PubChem BioAssay (NCATS).
